The supplement of paper PMC10849652
The full data set covers some 7,900 targets. This sample favours those with a hit. About 0.6% of all pairs of compound and target were hits.

Assays:
Experiment in all cases: log2 fold change, soluble protein after heating vs DMSO (PISA); higher = thermal stabilisation; K562 cells, 10 uM, 30 min; active = over 0.2 and 3.5 SD of the protein, either way, in both replicates (recomputed)
[1] = compound: C1=CC=C(C=C1)[C@H](COC2=CC3=C(C=C2)NC(=O)N3)NC(=O)C4=CC=CN(C4=O)CC5=CC(=C(C=C5)F)F
Procedure, shortened: (§1)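 K562 cells at 2×10^6 cells/mL were given 10 μM compound for 30 min. Aliquots then went through 3 min of heating across 48°C-58°C, were pooled, and were extracted in PBS with 0.5% NP-40 at 4°C, and the supernatant after 21,000xg for 90 min was quantified by TMTpro 16plex LC-MS/MS with channel sums equalised. Thermal stability relative to control samples, from duplicates, is given as log2 fold change.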

[2] = compound: CC1=C(SC2=C1C(=N[C@H](C3=NN=C(N32)C)CC(=O)N)C4=CC=C(C=C4)Cl)C
Procedure, shortened: as §1

[3] = compound: CC1=C2C(=CC=C1)N=C(N(C2=O)C3=CC=CC=C3C)CN4C=NC5=C(N=CN=C54)N
Procedure, shortened: as §1

[4] = compound: Cc1sc2c(c1C)C(c1ccc(Cl)cc1)=N[C@@H](CC(=O)OC(C)(C)C)c1nnc(C)n1-2
Procedure, shortened: as §1

[5] = compound: c1ccc([C@@H]2C[C@H]2NC2CCNCC2)cc1
Procedure, shortened: as §1

Measured: log2 fold change

ELOVL5 isoform 2 (UniProt Q9NYP7)
UniProt Q9NYP7, sequence (Q9NYP7 whole entry, looked up): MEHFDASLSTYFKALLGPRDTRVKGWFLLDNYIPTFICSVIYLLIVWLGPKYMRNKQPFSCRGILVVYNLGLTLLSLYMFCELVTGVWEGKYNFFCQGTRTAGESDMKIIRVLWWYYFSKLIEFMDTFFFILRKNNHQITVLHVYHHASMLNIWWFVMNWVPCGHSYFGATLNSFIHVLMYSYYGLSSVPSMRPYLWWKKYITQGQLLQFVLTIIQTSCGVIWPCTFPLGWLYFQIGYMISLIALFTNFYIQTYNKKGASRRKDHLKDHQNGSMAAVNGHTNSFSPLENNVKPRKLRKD
inactive: [1] -0.056 | [2] 0.021 | [3] 0.016 | [4] -0.074 | [5] 0.033

DNAAF2 (UniProt Q9NVR5)
UniProt Q9NVR5, sequence (Q9NVR5 whole entry, looked up): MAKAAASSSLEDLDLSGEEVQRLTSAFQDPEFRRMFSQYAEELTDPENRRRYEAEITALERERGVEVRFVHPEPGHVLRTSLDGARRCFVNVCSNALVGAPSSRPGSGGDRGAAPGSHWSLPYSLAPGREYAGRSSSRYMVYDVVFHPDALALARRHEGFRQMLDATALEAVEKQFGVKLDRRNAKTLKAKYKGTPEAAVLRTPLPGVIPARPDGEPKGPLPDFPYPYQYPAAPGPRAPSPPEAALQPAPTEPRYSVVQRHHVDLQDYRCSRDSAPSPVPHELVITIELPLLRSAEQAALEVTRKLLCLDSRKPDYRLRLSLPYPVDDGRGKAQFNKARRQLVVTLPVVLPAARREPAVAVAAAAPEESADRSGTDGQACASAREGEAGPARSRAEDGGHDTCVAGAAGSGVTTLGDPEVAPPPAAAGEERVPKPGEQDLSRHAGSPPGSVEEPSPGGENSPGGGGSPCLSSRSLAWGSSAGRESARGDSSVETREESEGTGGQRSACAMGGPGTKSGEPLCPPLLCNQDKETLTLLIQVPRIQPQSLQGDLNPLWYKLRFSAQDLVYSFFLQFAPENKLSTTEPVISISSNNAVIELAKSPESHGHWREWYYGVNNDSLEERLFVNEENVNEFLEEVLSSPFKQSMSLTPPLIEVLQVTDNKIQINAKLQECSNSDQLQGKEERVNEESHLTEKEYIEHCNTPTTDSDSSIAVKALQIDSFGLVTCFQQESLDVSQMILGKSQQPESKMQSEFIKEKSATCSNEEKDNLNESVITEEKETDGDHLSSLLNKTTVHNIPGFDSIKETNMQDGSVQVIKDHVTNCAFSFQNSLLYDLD
inactive: [1] 0.039 | [2] 0.02 | [3] -0.013 | [4] -0.003 | [5] 0.002

DDX46 (UniProt Q7L014)
UniProt Q7L014, sequence (Q7L014 whole entry, looked up): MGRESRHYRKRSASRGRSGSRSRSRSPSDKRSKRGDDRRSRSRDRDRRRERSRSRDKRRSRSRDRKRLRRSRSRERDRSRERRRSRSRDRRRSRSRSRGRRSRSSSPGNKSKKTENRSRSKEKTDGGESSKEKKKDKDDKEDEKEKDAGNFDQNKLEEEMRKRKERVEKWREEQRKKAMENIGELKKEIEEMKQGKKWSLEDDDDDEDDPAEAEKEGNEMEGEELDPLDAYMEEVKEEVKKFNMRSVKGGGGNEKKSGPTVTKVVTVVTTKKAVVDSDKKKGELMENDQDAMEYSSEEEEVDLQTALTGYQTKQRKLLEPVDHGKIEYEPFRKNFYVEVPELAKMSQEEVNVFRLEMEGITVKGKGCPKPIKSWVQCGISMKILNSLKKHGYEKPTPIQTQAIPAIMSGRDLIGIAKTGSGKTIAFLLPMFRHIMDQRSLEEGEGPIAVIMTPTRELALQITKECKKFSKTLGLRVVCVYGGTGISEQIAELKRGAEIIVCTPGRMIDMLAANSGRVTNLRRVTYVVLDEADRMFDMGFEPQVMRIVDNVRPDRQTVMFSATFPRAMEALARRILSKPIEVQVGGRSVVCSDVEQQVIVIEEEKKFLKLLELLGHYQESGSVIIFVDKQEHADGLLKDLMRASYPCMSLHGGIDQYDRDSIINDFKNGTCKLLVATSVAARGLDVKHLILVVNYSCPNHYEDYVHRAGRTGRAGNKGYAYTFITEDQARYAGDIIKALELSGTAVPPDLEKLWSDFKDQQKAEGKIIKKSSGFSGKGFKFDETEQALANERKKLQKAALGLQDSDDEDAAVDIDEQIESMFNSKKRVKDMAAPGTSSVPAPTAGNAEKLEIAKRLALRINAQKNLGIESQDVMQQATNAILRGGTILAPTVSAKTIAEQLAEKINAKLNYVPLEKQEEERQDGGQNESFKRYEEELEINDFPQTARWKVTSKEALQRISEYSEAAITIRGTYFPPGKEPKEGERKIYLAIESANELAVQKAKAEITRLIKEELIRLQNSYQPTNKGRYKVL
inactive: [1] -0.059 | [2] 0.09 | [3] 0.184 | [4] -0.064 | [5] 0
